The structures appear in SMILES notation. About 50,000 (12%) of roughly 420,000 compounds were called active. Inconclusive results (about 26%) are left out. Calls come from the whole dose curve; as a rule, active = well fitted inhibition curve with a large enough effect; inconclusive = small, poorly fitted or top-dose-only effect; inactive = flat fitted curve, though single readings scatter. For the sample, actives were picked, then their nearest neighbours and some compounds at random.
% is set by controls: 0 for no effect and ±100 for the full control effect; potency is the fitted concentration of half-maximal effect.

This assay in a line: qHTS for Inhibitors of human tyrosyl-DNA phosphodiesterase 1 (TDP1): qHTS in cells in presence of CPT. Note: nearly all actives have a fitted effect of over 55% in size. To be noted: chicken DT40 Tdp1-/-;hTDP1 cells + 20 nM CPT, ATP luminescence, 48 h; series mostly up to 46.2 µM; activity change, negative = growth inhibition: at the top concentration. The method, boiled down: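 Chicken DT40 Tdp1-/- cells complemented with human TDP1, 400 cells/well, exposed to compounds plus 20 nM camptothecin for at least 48 h at 37 C; viability read as ATP content by CellTiter-Glo luminescence.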
On the technique in general: Quantitative high-throughput screening tests each substance at several concentrations.
On to `CCC(=O)N1CCc2cc(S(=O)(=O)NC(C(=O)NCCc3ccc(C)cc3)C(C)C)ccc21` (stereo unspecified), for which the “activity change, negative = growth inhibition” value is 4.77% (inactive).

As to `CC(C)(C)S(=O)(=O)c1ccccc1-c1noc(-c2ccccc2)c1C(N)=O`, the “activity change, negative = growth inhibition” value was 14.1% (inactive).

As for `CC(O)c1ccc(OCCN(C)c2ccccn2)cc1` (stereo unspecified), the “activity change, negative = growth inhibition” value was 4.7% (inactive).

In the case of `C#CCOc1ccc(/C=C2/C(=O)NN(c3ccccc3)C2=O)cc1OC`, the “activity change, negative = growth inhibition” value was -2.2% (inactive).

As to `CCS(=O)(=O)NCCc1ccc(OC)c(OC)c1`, the “activity change, negative = growth inhibition” value was -7.71% (inactive).

With `CCC(=O)Nc1ccc2c(c1)nc(CCN1CCN(C)CC1)n2C`, the “activity change, negative = growth inhibition” value is -4.21% (inactive).

For `CCOc1ccc(OCC)c(NC(=O)c2cc(C)nc3c2c(C)nn3-c2cccc(Cl)c2C)c1`, the “activity change, negative = growth inhibition” value is 3.56% (inactive).

Take `CN(C)C(=O)c1cccc(-c2cnc3c(NC=O)cc(-c4ccc(F)cc4)cn23)c1`: the Potency is 6.51 µM (active).

`CC(=O)Nc1ccc(NC(=O)CN2C(=O)COc3ccc(S(=O)(=O)N4CCCCC4)cc32)cc1`: the “activity change, negative = growth inhibition” value was 1.6% (inactive).

Take `O=C(Nc1ccccn1)C1CCN(S(=O)(=O)c2ccccc2)CC1`: the “activity change, negative = growth inhibition” value is -22.2% (inactive).

Turning to `O=C(NCCS(=O)(=O)N1CCN(c2ccccc2)CC1)c1cc(=O)c2ccccc2o1`, the “activity change, negative = growth inhibition” value is -29.6% (inactive).

Regarding `O=C(Nc1c2c(nn1-c1ccccc1)CS(=O)(=O)C2)C1CCCC1`, the “activity change, negative = growth inhibition” value was -6.01% (inactive).

Turning to `Nc1nc2ncccn2c1-c1ccccc1`, the “activity change, negative = growth inhibition” value is 6.86% (inactive).

On to `O=C(NCc1ccccc1)c1cc(-c2cccc(Cl)c2)on1`, for which the “activity change, negative = growth inhibition” value is -18.1% (inactive).

`O=c1c(-c2cccs2)nc2cnc(Oc3ccccc3)nc2n1-c1ccccc1`: the Potency result is “inactive”.

Regarding `Cc1ccc(-n2ncc3c2CCCC3NC(=O)c2cnccn2)cc1C` (stereo unspecified), the Potency was 20.6 µM (active).

`CCOC(=O)N1CCN(Cc2nc(N)nc(Nc3ccc(C)cc3)n2)CC1`: the “activity change, negative = growth inhibition” value was -20.9% (inactive).

`O=C(Nc1nnc(Cc2ccccc2)s1)c1cnccn1`: the “activity change, negative = growth inhibition” value was -5.61% (inactive).

Turning to `O=C(C[C@H]1CC[C@H]2[C@@H](COC[C@H](O)CN2C(=O)c2ccccn2)O1)N1CCN(c2ccccc2)CC1`, the “activity change, negative = growth inhibition” value was -15.1% (inactive).

As to `CC(CCn1cccn1)NC(=O)CCc1nnc(CCc2ccccc2)o1` (stereo unspecified), the “activity change, negative = growth inhibition” value is 15.6% (inactive).

For `Cc1cc(C)c(NC(=O)CSc2nc3ccncc3[nH]2)c(C)c1`, the “activity change, negative = growth inhibition” value is -28.9% (inactive).

Consider `CC(Sc1ncnc2c1cnn2-c1ccccc1)C(=O)Nc1ccc(N2CCOCC2)cc1` (stereo unspecified), for which the “activity change, negative = growth inhibition” value is 4.76% (inactive).

As for `O=C1Nc2cc(Cl)c(Cl)cc2N(O)N1c1cc(Cl)cc(Cl)c1`, the “activity change, negative = growth inhibition” value was -23% (inactive).

In the case of `Cc1cc(C)c(C)c(S(=O)(=O)Nc2cccnc2)c1C`, the “activity change, negative = growth inhibition” value was 2.32% (inactive).

On to `O=C(NCc1csc(-c2cccs2)n1)C1CC1`, for which the “activity change, negative = growth inhibition” value was 5.77% (inactive).

As for `Cc1ccc(S(=O)(=O)N(C)C)cc1NC(=O)c1ccc(-n2cncn2)c([N+](=O)[O-])c1`, the “activity change, negative = growth inhibition” value is -3.09% (inactive).

Consider `O=C1CC(Sc2ncn[nH]2)C(=O)N1c1ccccc1` (stereo unspecified), for which the Potency is 8.2 µM (active).

As for `CCC(NC(=O)c1cc(COc2ccc(F)c(F)c2)on1)c1ccncc1` (stereo unspecified), the Potency is 20.6 µM (active).

For `COC1[C@H](OC(N)=O)C(O)[C@H](Oc2ccc3c(O)c(NC(=O)c4ccc(O)c(CC=C(C)C)c4)c(=O)oc3c2C)OC1(C)C` (stereo partly specified), the “activity change, negative = growth inhibition” value is -3.46% (inactive).

With `COc1ccccc1CNC(=O)C(=O)NCC(c1ccco1)S(=O)(=O)c1ccc(F)cc1` (stereo unspecified), the Potency was 20.6 µM (active).

Turning to `CCOC(=O)N1CCN(C(=O)c2ccc3c(=O)n(CCc4ccc(OC)c(OC)c4)c(=O)[nH]c3c2)CC1`, the Potency is 20.6 µM (active).

For the molecule `CC(=O)NCCc1nc2cc(NC(=O)c3ccccc3)ccc2n1C`, the “activity change, negative = growth inhibition” value was -18.5% (inactive).

As for `O=S(=O)(NCCc1ccc(F)cc1)c1cccc2cccnc12`, the “activity change, negative = growth inhibition” value is -15.1% (inactive).

`O=C(CCC(=O)Nc1ccccc1)N/N=C/c1ccccc1F`: the “activity change, negative = growth inhibition” value was 15.4% (inactive).

Take `Cc1cc(N/N=C/c2ccccc2F)c2ccccc2n1`: the “activity change, negative = growth inhibition” value was 1.17% (inactive).

Consider `CCOc1n[nH]c(-c2ccccc2)n1`, for which the “activity change, negative = growth inhibition” value was -5.81% (inactive).

`O=C(CN1C(=O)NC2(CCc3ccccc32)C1=O)NC1CCCCC1` (stereo unspecified): the “activity change, negative = growth inhibition” value is 1.78% (inactive).

Take `C/C(=C/c1ccccc1)C(=O)N1CCN(c2ccccc2)CC1`: the “activity change, negative = growth inhibition” value was -19.7% (inactive).

Take `COc1ccc(NC(=O)/C(C#N)=C\c2cc(OC)c(OCc3ccc(C(=O)O)cc3)cc2Br)cc1`: the Potency result is “inactive”.

Take `CCOc1ccc(CNCCSc2nnnn2C)cc1`: the “activity change, negative = growth inhibition” value is 4.21% (inactive).

In the case of `Cc1cccc(C(=O)Nc2ccc3c(c2)C(=O)N(CC(C)C)C3=O)c1`, the “activity change, negative = growth inhibition” value is -28.1% (inactive).

With `CN1CCN(c2nc3c(c(=O)[nH]c(=O)n3C)n2Cc2cccc3ccccc23)CC1`, the “activity change, negative = growth inhibition” value is -22.5% (inactive).

Take `COc1ccc(N(CC(=O)Nc2cc(OC)cc(OC)c2)S(=O)(=O)c2c(C)n[nH]c2C)cc1`: the “activity change, negative = growth inhibition” value was -29.6% (inactive).

As for `COC(=O)c1ccc(CNC(=O)Cn2cc(C)c(=O)[nH]c2=O)cc1`, the “activity change, negative = growth inhibition” value is 0.751% (inactive).

Consider `Cc1cn(C2OC[C@@H](O)[C@@H]2CO)c(=O)[nH]c1=O` (stereo partly specified), for which the Potency result is “inactive”.

Take `N#Cc1c(-c2ccccc2)nc(SCc2ccc([N+](=O)[O-])cc2)[nH]c1=O`: the “activity change, negative = growth inhibition” value was -20% (inactive).

As to `CC1CC(NC(=O)/C(C#N)=C/c2ccc[nH]2)CC(C)(C)C1` (stereo unspecified), the Potency was 0.0184 µM (active).

Regarding `CC(C)Oc1ccc(CNC(=O)C2CCN(c3nc4ccccc4n(C)c3=O)CC2)cc1`, the “activity change, negative = growth inhibition” value is -5.18% (inactive).

For `CC(=O)Nc1cccc(-c2cc(NC=O)c3ncc(-c4ccc(F)c(Cl)c4)n3c2)c1`, the Potency was 23.1 µM (active).

In the case of `CCOC(=O)C(Cc1ccc(N)cc1)N1C(=O)c2ccccc2C1=O` (stereo unspecified), the “activity change, negative = growth inhibition” value was -20.1% (inactive).

For `COC(=O)CNC(=O)c1ccccc1F`, the “activity change, negative = growth inhibition” value is -8.86% (inactive).

Turning to `CN(CCC(=O)Nc1cc(S(=O)(=O)N(C)C)ccc1Cl)CC(=O)Nc1ccc(F)cc1`, the “activity change, negative = growth inhibition” value was 5.34% (inactive).

For `CCCCC(=O)N(C)c1c(CC)nc2c(OCc3ccc(Cl)cc3Cl)cccn12`, the Potency is 20.6 µM (active).

With `c1ccc2c(c1)OC1OC2Oc2ccccc21`, the “activity change, negative = growth inhibition” value is -22.8% (inactive).

For the molecule `CC(C)Cn1c(=O)c2ccccc2n2c(CCC(=O)N3CCN(c4cccc(Cl)c4)CC3)nnc12`, the Potency was 10.3 µM (active).

Turning to `Cc1cccc2c(=O)cc(CSc3ccccc3NC(=O)C(C)C)[nH]c12`, the “activity change, negative = growth inhibition” value was -5.53% (inactive).

In the case of `COc1ccc(Nc2nc(=O)[nH]nc2C)cc1`, the “activity change, negative = growth inhibition” value was -17.5% (inactive).

For the molecule `COc1ccc(/C=C(/NC(=O)c2ccco2)C(=O)Nc2ccc(C(C)=O)cc2)cc1`, the “activity change, negative = growth inhibition” value was 6.29% (inactive).

As for `C=CC[C@@H](CC(=O)N[C@H](CO)Cc1ccccc1)C(=O)N[C@H](C)COC(=O)[C@@H](CC=C)Cc1ccc(F)cc1`, the Potency is 20.6 µM (active).

Regarding `CN(C)c1ccc(/C=C/c2sc3ccccc3[n+]2CCCCBr)cc1`, the Potency was 0.316 µM (active).

In the case of `Cn1cc(/C=C/C(=O)N2CCCC(C(=O)c3ccc(C(F)(F)F)cc3)C2)cn1` (stereo unspecified), the “activity change, negative = growth inhibition” value is 8.27% (inactive).

In the case of `COc1cccc(COC(=O)C2CCN(S(=O)(=O)c3cccs3)CC2)c1OC`, the “activity change, negative = growth inhibition” value was -0.942% (inactive).

Turning to `CC(NC(=S)NC1CCCCC1)C(c1ccccc1)N1CCOCC1` (stereo unspecified), the “activity change, negative = growth inhibition” value is -22.3% (inactive).

Turning to `CCOc1ccccc1C(=O)NC1(C(F)(F)F)C(=O)Nc2c1c(=O)[nH]c(=O)n2-c1ccc(F)cc1` (stereo unspecified), the “activity change, negative = growth inhibition” value was 6.4% (inactive).

For `O=C(c1ccc[nH]c1=S)N1CCN(S(=O)(=O)c2ccc(Br)cc2Cl)CC1`, the “activity change, negative = growth inhibition” value is -0.528% (inactive).

For the molecule `CCN(CC)CCCNC(=O)COc1ccc2oc3c(c2c1)CCCC3`, the “activity change, negative = growth inhibition” value is -13.5% (inactive).

These data come from PubChem BioAssay AID686979 (National Center for Advancing Translational Sciences (NCATS), 2013).
